Assay results reported in PubChem BioAssay AID1239 (SRMLSC, 2008).
About 3,100 (1.6%) of roughly 190,000 compounds were called active. What follows is part of a selection rich in actives, with near analogues and random picks from the rest. Values without a mark were called inactive. No stated cut-off is given here; in the data, active means fold change above about 3.3; inconclusive means no clear call, values can overlap the other calls; inactive means below that.

Test: NF-kB upregulation, human neuronal cells – cell-based, HTS, primary screen (AID 1239)
Conditions: NF-kB reporter expression, at 12.5 µM, hits give high values

Structure (SMILES) | fold change
CCC(C)(C)c1ccc(OCC(=O)N(C)C)c(C(C)(C)CC)c1 | 0.82
CCN(CC)CCNc1nc(-c2ccc(OC(F)F)cc2)c(C)s1 | 0.94
Cc1ccc(NC(=O)NC2CCCCC2)cc1S(=O)(=O)N1CCOCC1 | 1.06
COc1cc(CNCCN(C)C)ccc1OCc1c(F)cccc1Cl | 1.11
CCc1cc2c(=O)c(-c3ccc(F)cc3)c(C(F)(F)F)oc2cc1OCC(=O)O | 1.1
CCOC(=O)c1c(NC(=O)C2CC=CCC2C(=O)O)sc(C)c1CC (stereo not given) | 0.88
O=c1[nH]n2c(-c3ccccc3)nc(O)c2c2ccccc12 | 1.02
COc1cc(C(=O)NCc2ccc(-n3cccc3)cc2)cc(OC)c1OC | 1.25
N/C(=N\OC(=O)/C=C/c1ccccc1)c1ccc(Br)cc1 | 1.46
C/C(=N/OC(=O)c1cccc(C(F)(F)F)c1)c1cnccn1 | 1.18
CC(C)Cn1c(N)c(C(=O)COC(=O)CN2C(=O)C3CC=CCC3C2=O)c(=O)n(C)c1=O (stereo not given) | 0.78
O=C(Nc1cccnc1)c1ccc2c(c1)OCO2 | 1.47
O=C(Nc1ccccc1)c1cc2ccccc2[nH]1 | 3.43 (active)
COc1cccc(C(=O)Nc2cc3c(cc2Br)OCCCO3)c1 | 3.38 (active)
CCO/C=C1\C(=O)N(c2ccc(OCC)cc2)C(=O)c2ccccc21 | 1.05
Cc1cccc(NC(=O)/C=C/c2ccc3c(c2)OCO3)n1 | 8.04 (active)
CCOc1ccc(-c2nnc(-c3ccco3)o2)cc1 | 2.85
CCOC(=O)CSc1ccccn1 | 0.99
O=c1oc2c(CN3CCCCC3)c(O)ccc2c2c1CCCCC2 | 1.01
O=C(N/N=C/c1cc2c(cc1Br)OCO2)C1COc2ccccc2O1 (stereo not given) | 1.55
O=C(NCc1cccnc1)c1nc(-c2cccs2)no1 | 1.23
OCCC1CN(Cc2ccc3nsnc3c2)CCN1C1CCCC1 (stereo not given) | 5.55 (active)
O=C(NCCCn1ccnc1)c1cc(-c2ccccc2)on1 | 8.21 (active)
C=CCNC(=O)CC12CC3CC(C1)CC(CC(=O)NCC=C)(C3)C2 | 1.38
O=C1CC(c2ccccc2)=NN1c1ccc([N+](=O)[O-])cc1 | 1.27

Structure (SMILES) | fold change
CC1(C)C2CC=C(/C=N/NC(=O)C3CC3)C1C2 (stereo not given) | 1.13
CC(=O)Nc1ccn(Cc2c(F)cccc2Cl)n1 | 1.2
Cc1nc2ccccc2c(C)c1C(=O)c1ccc(F)cc1 | 0.8
Nc1[nH]c(=S)nc2nc(-c3ccccc3)c(-c3ccccc3)nc12 | 1.13
O=C(COc1cccc2ccccc12)Nc1cc(S(=O)(=O)N2CCOCC2)ccc1N1CCOCC1 | 0.47
COCC1CCCN(Cc2nc(-c3ccc4c(c3)OCO4)no2)C1 (stereo not given) | 1.62
O=C(OCC#CCSc1nnc(-c2ccncc2)o1)c1sc2ccccc2c1Cl | 1.38
C/C(=N\NC(=S)NCc1ccccc1)C1CCCCC1 | 1.07
Cc1ccccc1N1C(=O)C(Oc2ccc(Cl)cc2)C1CNCC1CCCO1 (stereo not given) | 1.25
COc1ccc(-n2nc3c(c2NC(=O)c2ccc(N4C(=O)CCC4=O)cc2)CSC3)cc1 | 1.2
COc1ccc(OC)c(Nc2nc(-c3ccc(O)c(O)c3)cs2)c1 | 1.32
COc1ccc(NC(=O)Nc2ccc3nc(C)c(C)nc3c2)cc1 | 0.77
Cc1nc(-c2ccc(Cl)cc2)sc1C(=O)CBr | 1.42
CCCCCCCCC(=O)NCCOc1ccccc1 | 1.12
CCOC(=O)c1[nH]ncc1CN1CCCC(C(=O)c2ccc(OC)cc2C)C1 (stereo not given) | 1.04
N/C(=N\OC(=O)CCC1CCCCC1)c1ccccn1 | 4.01 (active)
COc1cc(NC(=S)NCc2ccc(S(N)(=O)=O)cc2)cc(OC)c1 | 1.03
CCC(=O)NC(=Nc1nc2ccccc2s1)NC(=O)CC | 6.73 (active)
COc1ccc(CCNc2nc(-c3cccc(NC(C)=O)c3)cs2)cc1OC | 0.5
Cc1nn2cc(-c3ccc(Cl)cc3)cnc2c1Br | 4.06 (active)
O=C(Cc1c[nH]c2ccccc12)OCCOC(=O)Cc1c[nH]c2ccccc12 | 1.43
CN1CCNC(=O)C1CC(=O)N1CC=C(c2ccc(F)cc2)CC1 (stereo not given) | 1.04
COC(=O)CCNC(=O)c1ccc2[nH]c(C)c(C)c2c1 | 0.99
O=C(O)c1ccccc1-c1ccccc1C(=O)NCc1cccnc1 | 1.16
COc1cccc(NC(=O)CS(=O)(=O)c2cn(CC(=O)N3CCOCC3)c3ccccc23)c1 | 0.88

Structure (SMILES) | fold change
Fc1ccc2nc(Nc3nc4c(s3)CCCC4)sc2c1 | 3.04
COc1ccc2oc(-c3cccc(NC(=O)CSc4ccc(Cl)cc4)c3)nc2c1 | 5.09 (active)
NC(=O)Cc1nc2scc(-c3ccc(Cl)cc3)c2c(=O)[nH]1 | 0.99
C/C(=N/OC(=O)c1c(-c2c(F)cccc2Cl)noc1C)c1cnccn1 | 1.2
CCCCCC(=O)Nc1ccc(C(=O)N/N=C/c2ccc([N+](=O)[O-])cc2)cc1 | 1.05
CC(C(=O)NCC1CCCCC1)N(C)Cc1cccc(Cl)c1 (stereo not given) | 1.18
COc1ccc(C2=NOC(COC(=O)c3ccc4ccccc4n3)C2)cc1 (stereo not given) | 1.25
CN1c2ccccc2-c2nc3ccccc3n2C1c1ccco1 (stereo not given) | 1.03
NC(=O)c1ccc(NC(=O)COC(=O)C(Cc2ccccc2)NC(=O)c2ccccc2)cc1 (stereo not given) | 0.99
O=C(NCc1ccccc1)C1=C[C@@H](c2ccc(C(F)(F)F)cc2)C[C@@H](OCc2ccc(CO)cc2)O1 | 0.94
CCOC1CS(=O)(=O)CC1OCC (stereo not given) | 5.97 (active)
CC(C)n1c(=O)[nH]c2cc(C(=O)Nc3ccccc3)ccc21 | 1.9
CC(C)(C)C(=O)CN1C2=NCCN2c2ccccc21 | 1.09
Cc1ccccc1OCCC(=O)Nc1c(C)n(C)n(-c2ccccc2)c1=O | 0.99
CCCC1(C(=O)OC)NC(c2ccco2)C2C(=O)N(C)C(=O)C21 (stereo not given) | 1
CCOC(=O)/C(C#N)=C/c1ccc(N2CCN(Cc3ccccc3)CC2)cc1 | 0.98
COc1ccc2nc(Nc3nc(-c4ccncc4)cs3)sc2c1 | 1.6
COc1ccc(S(=O)(=O)N2CCOCC2)cc1NC(=O)CSc1ncnc2ccccc12 | 1.56
O=C(Nc1ccc(F)cc1)N1CCN(c2ccc(F)cc2)CC1 | 1.12
CC(NC(=O)COC(=O)c1ccc(Cl)cc1O)c1ccc(F)cc1 (stereo not given) | 1.15
CNC(=O)CSc1nnnn1-c1ccc(C)cc1C | 1.23
CN(C)c1ccc(C2Nc3ccccc3C(=O)N2NS(=O)(=O)c2ccccc2)cc1 (stereo not given) | 0.87
NS(=O)(=O)c1ccc(Nc2nc(-c3ccccc3)cs2)cc1 | 1.18
O=C(CCc1nnc(CCCCc2ccccc2)o1)NC(c1cccnc1)C(F)(F)F (stereo not given) | 0.86
Cc1ccccc1C(=O)Nc1ccc(N2CCCCCC2)cc1 | 3.92 (active)

Structure (SMILES) | fold change
CSc1ccc(/C=N/NC(=O)c2cccc(Cl)c2)cc1 | 3.71 (active)
O=C(Nc1ccc(Cl)cn1)c1ccc2c(c1)OCCO2 | 5.18 (active)
O=C(Nc1ccc(Cl)cn1)Nc1cccs1 | 1.65
CCOC(=O)C(C)n1nc(-c2ccccc2)c2ccccc2c1=O (stereo not given) | 0.91
COc1ccc(-c2csc(Nc3ccc(O)cc3)n2)cc1 | 8.49 (active)
O=[N+]([O-])c1ccc(N2CCN(c3ccc(O)cc3)CC2)c(Cl)c1 | 4.06 (active)
O=C(c1ccc(N2CCOCC2)c([N+](=O)[O-])c1)N1CCN(S(=O)(=O)c2cccs2)CC1 | 1.15
C/C(=N\Nc1nc(Nc2ccccc2)nc(N2CCOCC2)n1)c1cccs1 | 0.45
COc1ccc(/C=C2\CCc3ccccc3C2=O)c(OC)c1OC | 1.7
O=C(NC1CCCC1)C(c1ccc(N2CCOCC2)cc1)N(C(=O)c1ccco1)c1ccccc1F (stereo not given) | 1.05
Cc1cccc(NC(=S)Nc2ccc(Cl)c(Cl)c2)c1 | 0.6
O=[N+]([O-])c1cccc(/C([O-])=C(/C(=S)Nc2ccccc2F)[n+]2ccccc2)c1 | 1.02
Cc1ccn(-c2cccc(-n3ccc(C)n3)n2)n1 | 3.56 (active)
O=C(Nc1nnc(CCc2ccccc2)s1)C1CCCO1 (stereo not given) | 1.38
Cc1ccc(C(=O)NNC(=O)c2cccs2)cc1 | 1.67
CCN(CC)C(=O)c1sc2nc(-c3ccccc3)ccc2c1N | 7.06 (active)
Cc1csc(NC(=O)Nc2ccccc2[N+](=O)[O-])n1 | 3.38 (active)
Cc1c(NC(=O)CSc2cccc3cccnc23)c(=O)n(-c2ccccc2)n1C | 7.73 (active)
Cc1ncc(CC(=O)n2cc(C(=O)c3cc(Cl)ccc3O)cn2)s1 | 0.9
COC(=O)c1sccc1NC(=O)c1csc2c1CCCC2 | 1.41
O=C(CN1CCC(O)(c2ccccc2)CC1)Nc1ccc2c(c1)OCCO2 | 0.97
S=C(Nc1cccc(Cl)c1)Nc1ccc2cn[nH]c2c1 | 1.36
O=c1cc(CSc2ccc(Cl)cc2)nc(N2CCOCC2)[nH]1 | 1.5
COc1ccc(C(=O)/C=C/Nc2ccccn2)cc1 | 2.22
CCC(CC)NC(=O)CSc1nnc(-c2c[nH]c3ccccc23)o1 | 1.09
